In PubChem BioAssay (NCI):
This is part of a sample that, as a whole, favours compounds with a hit. Of some 83,000 tested, about 20% had one in any assay.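 Values shown are percent growth following 48 h exposure of cells in 96-well plates to a single concentration of compound; below 10 was considered active.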 A number with no mark means an inactive call. Calls of active or inactive are those of the source.

What was measured:
Assay in all cases: NCI-60 one-dose screen, 48 h (100 = growth as untreated, 0 = no growth, -100 = all killed)
K-562 leukemia = conditions: 10 µM unless noted
MALME-3M melanoma = conditions: 10 µM unless noted
MDA-MB-231 breast = conditions: 10 µM unless noted
RXF 393 renal = conditions: 10 µM unless noted
SF-268 CNS = conditions: 10 µM unless noted
SF-295 CNS = conditions: 10 µM unless noted
SF-539 CNS = conditions: 10 µM unless noted
UACC-257 melanoma = conditions: 10 µM unless noted
M14 melanoma = conditions: 10 µM unless noted
HT29 colon = conditions: 10 µM unless noted
SNB-19 CNS = conditions: 10 µM unless noted
U251 CNS = conditions: 10 µM unless noted
PC-3 prostate = conditions: 10 µM unless noted
UACC-62 melanoma = conditions: 10 µM unless noted
LOX IMVI melanoma = conditions: 10 µM unless noted
SK-MEL-2 melanoma = conditions: 10 µM unless noted
HCT-15 colon = conditions: 10 µM unless noted
SNB-75 CNS = conditions: 10 µM unless noted
SK-MEL-5 melanoma = conditions: 10 µM unless noted
SK-MEL-28 melanoma = conditions: 10 µM

SMILES | growth (K-562 leukemia) | growth (MALME-3M melanoma) | growth (MDA-MB-231 breast) | growth (RXF 393 renal) | growth (SF-268 CNS) [%] | growth (SF-295 CNS) | growth (SF-539 CNS) | growth (UACC-257 melanoma) | growth (M14 melanoma) | growth (HT29 colon) | growth (SNB-19 CNS) [%] | growth (U251 CNS) | growth (PC-3 prostate) | growth (UACC-62 melanoma) | growth (LOX IMVI melanoma) | growth (SK-MEL-2 melanoma) | growth (HCT-15 colon) | growth (SNB-75 CNS) | growth (SK-MEL-5 melanoma) | growth (SK-MEL-28 melanoma)
CN1C(=O)N(C)C2C1NN=c1s/c(=C\c3ccc([N+](=O)[O-])cc3)c(=O)n12 (configuration not stated) | 22% | 65.9% | 75.1% | 78.6% | 77.1 | 40.8% | 54.7% | 63.6% | 51.2% | 25.9% | 54 | 69.8% | 45.8% | 39.4% | 51.3% | 64.6% | – | – | – | –
O=C(c1nc2ccccc2[nH]1)C1[C@@H](c2cccc(O)c2)C2CC3CCCCC3N2[C@@]12C(=O)Nc1cc(Cl)ccc12 (some centres not stated) | 21.5% | 32.1% | 34.7% | 1.99% (active) | 49.5 | 37.2% | 48.7% | 48.9% | – | 50.6% | 42.4 | 37.7% | 24% | 47.6% | 22.3% | 60.2% | 40.7% | 27.2% | 37.2% | 45%
CCCCNc1nc(NC(C)(C)C)nc(NC(C)(C)C)n1 | 20.8% | 87.3% | 72% | -7.69% (active) | 91.7 | -19.5% (active) | 51% | 81% | 57.5% | 15.2% | 63.7 | 38% | 58.6% | 55.3% | 56.8% | 64.1% | – | 59.8% | 50.7% | –
COc1ccc(Nc2cc(C)nc(NCc3ccccc3)n2)cc1 | 5.22% (active) | 13.6% | -18.1% (active) | -16.2% (active) | 47.8 | -30.7% (active) | 47.5% | 46.8% | 8.52% (active) | 11% | 57.1 | 15.8% | 28.1% | 69.3% | -57.5% (active) | 31.1% | – | 49% | 61.9% | –
Cc1ccc(NCCNCC(O)CO)c2c(=O)c3ccccc3sc12 (configuration not stated) | -13.4% (active) | -12.4% (active) | -15.9% (active) | 13.8% | 29.3 | 25.4% | 47.3% | 6.52% (active) | – | -61.1% (active) | 26.3 | 9.2% (active) | 13.6% | -49.9% (active) | – | 75.8% | -37.2% (active) | 44.6% | -81% (active) | 1.81% (active)
Cc1c(-c2csc(-n3nc(C(F)(F)F)cc3C(F)(F)F)n2)no[n+]1[O-] | 93.1% | 96.8% | 96.5% | 101% | 96.1 | 93.9% | 99.1% | 98.5% | 90.2% | 99.2% | 94.1 | 104% | 98.6% | 89.5% | 99% | 99.4% | – | – | – | 102%
O=C(N/N=C/c1ccccc1Cl)C(=O)Nc1cccc(C(F)(F)F)c1 | 85.3% | 111% | 99.3% | 97.9% | 105 | 87.7% | 102% | 103% | – | 97.4% | 94.1 | 96.9% | 106% | 91.2% | 94.9% | 113% | 97.1% | 116% | 96.6% | –
CC1(C)CC2(C)OC2C2(C1)N=NC(=Nc1ccccc1)O2 (configuration not stated) | 19.5% | 57.1% | 91.8% | -1.33% (active) | 83.3 | 65.6% | 83.7% | 64.2% | 65.4% | 25.1% | 86 | 84.4% | 62.5% | 73.1% | – | 76.6% | – | 84.8% | 61.5% | 70.3%
COc1ccccc1N1CCN(C(CNS(=O)(=O)c2ccc(Cl)cc2)c2cccnc2)CC1 (configuration not stated) | 28.4% | 60.2% | 71% | 36.3% | 90.8 | 2.26% (active) | 64.9% | 120% | 104% | 45.3% | 107 | 61.7% | 48.9% | 100% | – | 120% | – | 91.4% | 90.2% | 85.2%
CCOC(=O)c1cc2c(n1Cc1cccc(OC)c1)-c1oncc1CCC2 | 10.8% | -0.828% (active) | 53.9% | 21.4% | 38.8 | 7.73% (active) | 2.09% (active) | 42.7% | – | 10% | 39.4 | 27.3% | 38.8% | 31% | – | 36.9% | 29.3% | 7.49% (active) | 1.56% (active) | 47.8%
COc1ccc(Cn2c(Br)c3c(c2-c2cc(OC)c(OC)c(OC)c2)CCc2sc(NC(=O)c4ccc(OC)cc4)nc2-3)cc1 | 84.6% | 86.1% | 87.1% | 91.9% | 78.6 | 67.8% | 100% | 116% | 97.4% | 101% | 98.5 | 98.6% | 84.2% | 94.9% | 92.5% | 96.7% | – | 82.4% | 86.7% | 105%
COc1ccc(/C(C#N)=C/c2nc3c(N4CCOCC4)nc(Cl)nc3n2C)cc1OC | 0.867% (active) | 32.7% | 9.29% (active) | -67.5% (active) | 14.5 | -6.46% (active) | -26.5% (active) | 16.2% | – | 3.73% (active) | 23.5 | 12.5% | 9.66% (active) | -5.32% (active) | -71% (active) | 42.7% | -40.8% (active) | -7.9% (active) | -50.5% (active) | 15.1%
COc1cc(C(=O)O/N=C(\N)Cc2cccc3ccccc23)cc(OC)c1OC | -43.2% (active) | -85.9% (active) | -46.6% (active) | 7.59% (active) | 17.6 | -84.6% (active) | -88.7% (active) | -89.3% (active) | -72.7% (active) | -74.3% (active) | 68.2 | -67.8% (active) | 27.6% | -88.3% (active) | -81.9% (active) | -80.9% (active) | – | -19.4% (active) | -97.9% (active) | –
CCOC(=O)c1cc2c(n1Cc1cc(OC)cc(OC)c1)-c1oncc1CCC2 | 7.66% (active) | 8.25% (active) | 15.5% | 18.6% | 33.5 | -16.6% (active) | 2.3% (active) | 52.9% | – | 6.58% (active) | 28.5 | 17.3% | 33.2% | 31.6% | 25.3% | 41.8% | 24.2% | 16.3% | 1.12% (active) | 53.3%
CN=c1ccc2nc3ccc(N)cc3sc-2c1 | 20.7% | -22.9% (active) | 7.68% (active) | 49.9% | 16.1 | -43.1% (active) | 12% | -19.3% (active) | 9.39% (active) | 84.6% | 30.9 | – | 5.54% (active) | 15.8% | – | -0.853% (active) | – | 33.6% | – | 51.7%
COc1cccc(C2=NN3C(C2)c2ccccc2OC3c2ccc(/C=C3\SC(=O)NC3=O)cc2)c1 (configuration not stated) | 105% | 105% | 95.4% | 105% | 94.6 | 94.3% | 102% | 106% | 104% | 111% | 105 | 102% | – | 104% | 70.5% | 97.8% | – | 95% | 91.8% | 104%
